Measured values published in PubChem BioAssay.
The source made the active and inactive calls. Unless noted, the rule behind the calls is not given here.

Key:
[1] = compounds binding Alexa647 anti-His antibody – biochemical, small-molecule microarray, 635 nm fluorescence, artefact control for SMM control protein annotation, primary screen (AID 1128); settings: higher = more signal;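 note: score merges feature fluorescence with signal-to-noise for each printed compound spot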
[2] = test system: Human papillomavirus type 1a E7 protein (residues 1-88); assay: HPV1a E7 small-molecule binders, primary screen, biochemical, small-molecule microarray, residues 1-88, 635 nm (AID 1129); settings: small-molecule microarray binding, fluorescence 635 nm; higher = more signal
[3] = target: Focal adhesion kinase 1 (Homo sapiens) (UniProt Q05397); assay: PTK2 protein binding on printed compound slides – biochemical, small-molecule microarray, 635/667 nm fluorescence, BSA, DTT, primary screen (AID 1130); settings: 635 nm fluorescence, higher = more signal;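 note: composite of spot emission at 667 nm and signal to noise over triplicate slides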
Chain of Focal adhesion kinase 1 (Homo sapiens) (Q05397 whole entry, looked up): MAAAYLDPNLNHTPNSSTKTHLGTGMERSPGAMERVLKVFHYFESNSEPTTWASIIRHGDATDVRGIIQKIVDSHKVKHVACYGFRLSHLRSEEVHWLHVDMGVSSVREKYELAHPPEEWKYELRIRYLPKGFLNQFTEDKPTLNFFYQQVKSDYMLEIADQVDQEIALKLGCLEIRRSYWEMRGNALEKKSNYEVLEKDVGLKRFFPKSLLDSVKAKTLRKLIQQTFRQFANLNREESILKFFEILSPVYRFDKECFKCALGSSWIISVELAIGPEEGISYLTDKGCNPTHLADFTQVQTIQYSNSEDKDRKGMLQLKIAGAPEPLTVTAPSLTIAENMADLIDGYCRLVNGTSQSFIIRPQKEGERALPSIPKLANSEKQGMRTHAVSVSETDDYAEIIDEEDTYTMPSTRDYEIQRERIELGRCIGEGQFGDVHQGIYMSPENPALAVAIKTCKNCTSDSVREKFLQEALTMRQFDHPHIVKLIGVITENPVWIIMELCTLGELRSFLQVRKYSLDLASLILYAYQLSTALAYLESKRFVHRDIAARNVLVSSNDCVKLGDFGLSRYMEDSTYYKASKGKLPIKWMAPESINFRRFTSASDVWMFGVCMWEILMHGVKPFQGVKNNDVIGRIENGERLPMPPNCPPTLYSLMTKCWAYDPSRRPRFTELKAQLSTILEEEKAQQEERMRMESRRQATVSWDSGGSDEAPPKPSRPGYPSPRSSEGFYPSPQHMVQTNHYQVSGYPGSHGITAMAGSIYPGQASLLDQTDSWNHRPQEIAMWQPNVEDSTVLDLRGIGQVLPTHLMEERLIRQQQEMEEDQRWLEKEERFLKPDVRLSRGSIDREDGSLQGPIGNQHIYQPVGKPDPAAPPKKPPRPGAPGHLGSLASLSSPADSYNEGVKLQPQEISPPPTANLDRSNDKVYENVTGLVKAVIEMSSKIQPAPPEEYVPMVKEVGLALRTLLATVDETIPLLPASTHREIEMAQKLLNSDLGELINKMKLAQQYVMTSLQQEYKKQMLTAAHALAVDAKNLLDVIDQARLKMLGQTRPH

[4] = test system: Fibrinogen (Alexa647-labelled); assay: Alexa647-fibrinogen binding to printed small molecules – biochemical, small-molecule microarray, 635/667 nm fluorescence, artefact control for SMM control-protein annotation, profiling panel (AID 1131); settings: fibrinogen-A647 binding fluorescence, higher = more signal;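 note: z-score merges 667 nm fluorescence with per-spot signal-to-noise over triplicate slides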
[5] = target: Follistatin (Homo sapiens) (UniProt P19883); assay: FST protein binding to printed compounds – biochemical, small-molecule microarray, 635/667 nm fluorescence, primary screen (AID 1132); settings: 635 nm fluorescence, higher = more signal
Chain of Follistatin (Homo sapiens) (P19883 whole entry, looked up): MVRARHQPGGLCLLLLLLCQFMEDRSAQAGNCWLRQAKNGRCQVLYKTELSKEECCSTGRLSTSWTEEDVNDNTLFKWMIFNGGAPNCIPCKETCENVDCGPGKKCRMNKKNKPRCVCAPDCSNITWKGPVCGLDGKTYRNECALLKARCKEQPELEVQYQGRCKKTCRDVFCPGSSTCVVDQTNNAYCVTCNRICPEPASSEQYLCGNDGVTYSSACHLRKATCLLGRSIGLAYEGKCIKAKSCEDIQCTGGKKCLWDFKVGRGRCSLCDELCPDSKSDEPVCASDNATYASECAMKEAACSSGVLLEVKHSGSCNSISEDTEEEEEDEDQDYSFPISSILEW

[6] = target: Fibroblast growth factor 2 (Homo sapiens) (UniProt P09038); assay: basic fibroblast growth factor binding to printed compounds – biochemical, small-molecule microarray, 635/667 nm fluorescence, primary screen (AID 1133); settings: FGF2, fluorescence 635/667, higher = more signal
Chain of Fibroblast growth factor 2 (Homo sapiens) (P09038 whole entry, looked up): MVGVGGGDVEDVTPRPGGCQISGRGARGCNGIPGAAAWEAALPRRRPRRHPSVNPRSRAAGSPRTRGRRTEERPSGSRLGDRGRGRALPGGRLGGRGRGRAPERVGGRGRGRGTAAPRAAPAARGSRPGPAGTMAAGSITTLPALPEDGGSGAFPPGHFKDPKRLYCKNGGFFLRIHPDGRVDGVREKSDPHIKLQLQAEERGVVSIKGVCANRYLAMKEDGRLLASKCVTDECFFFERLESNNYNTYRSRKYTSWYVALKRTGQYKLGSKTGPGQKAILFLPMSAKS

[7] = JC-1 mitochondrial potential readout, lung cancer cells – cell-based, A549, JC-1 fluorescence, basal, 24 h, 100 nL, profiling panel (AID 1138); settings: higher = more signal;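 note: A549 lung adenocarcinoma cells under basal conditions with no added stimulus; test concentration not given here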
Lefty1 = Lefty1 protein binding to printed compounds – biochemical, small-molecule microarray, 635/667 nm fluorescence, primary screen (AID 1139); settings: fluorescence 635/667, higher = more signal
[8] = test system: wheat germ agglutinin (Triticum aestivum), Alexa647-labelled; assay: Alexa647-WGA lectin binding to printed small molecules – biochemical, small-molecule microarray, 635/667 nm fluorescence, artefact control for SMM control-protein annotation, profiling panel (AID 1140); settings: WGA-A647 binding, 635 nm fluorescence, higher = more signal;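 note: score merges 667 nm feature emission with signal to noise over triplicate slides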
[9] = target: Luciferin 4-monooxygenase (Photinus pyralis) (UniProt P08659); assay: inhibition of purified Photinus pyralis luciferase – biochemical, luminescence, purified enzyme, 2006 set, primary screen (AID 1141); settings: purified firefly luciferase, SteadyGlo luminescence, 30 min; higher = more signal, called active from +8 up or from −8 down;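 note: cell-free assay with purified firefly luciferase at 100 ng per well in PBS; test concentration not given here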
Chain of Luciferin 4-monooxygenase (Photinus pyralis) (P08659 whole entry, looked up): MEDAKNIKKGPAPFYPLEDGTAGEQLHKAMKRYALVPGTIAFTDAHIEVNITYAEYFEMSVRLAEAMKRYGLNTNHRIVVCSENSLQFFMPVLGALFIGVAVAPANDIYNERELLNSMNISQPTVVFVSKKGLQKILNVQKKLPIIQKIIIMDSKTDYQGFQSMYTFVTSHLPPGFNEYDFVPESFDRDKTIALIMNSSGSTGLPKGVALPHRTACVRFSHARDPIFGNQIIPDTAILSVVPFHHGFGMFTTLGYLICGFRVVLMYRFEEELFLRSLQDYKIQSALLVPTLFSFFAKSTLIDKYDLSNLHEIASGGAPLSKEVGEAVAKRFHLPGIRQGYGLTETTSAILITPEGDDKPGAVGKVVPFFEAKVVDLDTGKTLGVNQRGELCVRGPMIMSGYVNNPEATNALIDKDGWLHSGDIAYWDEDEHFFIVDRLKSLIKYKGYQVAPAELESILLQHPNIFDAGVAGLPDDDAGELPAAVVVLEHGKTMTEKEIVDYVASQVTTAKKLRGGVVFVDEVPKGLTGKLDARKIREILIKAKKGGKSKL

[10] = test system: Wnt5a (protein binding on small-molecule microarray); assay: small molecules binding Wnt5a protein – biophysical, small-molecule microarray, 635/667 nm fluorescence, primary screen (AID 1142); settings: 635 nm fluorescence, higher = more signal;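 note: fluorescence read at 667 nm with signal to noise per printed feature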
[11] = ATP-based viability of Huh7 replicon cells – cell-based, CellTiter-Glo luminescence, basal, 48 h, cytotoxicity control for HCV replication inhibitor project, primary screen (AID 1143); settings: higher = more signal, called active from +8 up or from −8 down;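 note: Huh7 hepatoma cells carrying a hepatitis C replication reporter with no stimulus; test concentration not given here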
[12] = Pseudomonas biofilm growth suppression – PAO1 strain, BacTiter-Glo luminescence, LB-PBS, primary screen (AID 1144); settings: P. aeruginosa PAO1 biofilm, 12 h, higher = more signal
[13] = basal CRE-LacZ reporter activity in PC12 – cell-based, unstimulated, primary screen (AID 1145); settings: no forskolin, luminescence, 4.5 h, higher = more signal, called active from +8 up or from −8 down
[14] = forskolin-driven CRE-LacZ activity in PC12 – cell-based, CRE-LacZ reporter, forskolin-stimulated, primary screen (AID 1146); settings: luminescence, 4.5 h, higher = more signal, called active from +8 up or from −8 down;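 note: PC12 cells with 6xCRE LacZ reporter stimulated by forskolin 10 µM; beta-galactosidase reporter signal reflecting CREB driven transcription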
[15] = target: Streptavidin (Streptomyces avidinii) (UniProt P22629); assay: compounds binding control protein streptavidin – biophysical, small-molecule microarray, 635/667 nm fluorescence, artefact control for SMM compound annotation, primary screen (AID 1147); settings: higher = more signal;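 note: signal reflects streptavidin binding to arrayed compounds as a control protein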
Chain of Streptavidin (Streptomyces avidinii) (P22629 whole entry, looked up): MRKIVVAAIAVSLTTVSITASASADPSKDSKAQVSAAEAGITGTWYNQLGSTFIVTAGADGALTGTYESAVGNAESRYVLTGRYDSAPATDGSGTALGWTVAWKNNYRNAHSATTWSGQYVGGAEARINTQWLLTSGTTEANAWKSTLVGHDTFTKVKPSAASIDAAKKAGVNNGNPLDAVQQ

[16] = probe aInhba binding on compound microarray – biochemical, small-molecule microarray, 635/667 nm fluorescence, primary screen (AID 1148); settings: higher = more signal;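 note: score merges 667nm spot fluorescence with signal-to-noise for antibody binding to printed compounds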
Torsin-1A (Homo sapiens) [17] = target: Torsin-1A (Homo sapiens) (UniProt O14656); assay: TOR1A wild-type binding on microarray – cell lysate, small-molecule microarray, lysate, 635/667 nm, primary screen (AID 1149); settings: COS7 hTOR1A-WT lysate, 635 nm fluorescence, higher = more signal
Chain of Torsin-1A (Homo sapiens) (O14656 whole entry, looked up): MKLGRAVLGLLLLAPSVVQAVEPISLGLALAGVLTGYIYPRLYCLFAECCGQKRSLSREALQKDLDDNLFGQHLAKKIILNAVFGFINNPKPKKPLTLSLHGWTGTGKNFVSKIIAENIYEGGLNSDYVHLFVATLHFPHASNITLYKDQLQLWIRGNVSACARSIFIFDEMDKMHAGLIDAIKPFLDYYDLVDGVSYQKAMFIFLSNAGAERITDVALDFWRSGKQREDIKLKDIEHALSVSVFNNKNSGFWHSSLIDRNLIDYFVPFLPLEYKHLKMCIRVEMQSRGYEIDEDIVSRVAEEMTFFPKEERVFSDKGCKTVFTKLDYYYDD

Torsin-1A (Homo sapiens) [18] = target: Torsin-1A (Homo sapiens) (UniProt O14656); assay: torsin A mutant lysate binding on microarrays – cell lysate, small-molecule microarray, COS7 lysate, 635/667 nm fluorescence, primary screen (AID 1150); settings: COS7 hTOR1A mutant lysate, 635 nm fluorescence, higher = more signal;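 note: score pools 667 nm emission and signal to noise measuring lysate protein binding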
[19] = test system: Sonic hedgehog protein (Shh); assay: Sonic hedgehog microarray binding compounds – biochemical, small-molecule microarray, 635/667 nm fluorescence, primary screen (AID 1151); settings: 635 nm fluorescence, higher = more signal;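 note: Shh protein binding to compounds spotted on small-molecule microarray slides; score combines spot fluorescence intensity with signal-to-noise across triplicate slides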

Row | Structure (SMILES) | composite z-score [1] | composite z-score [2] | composite z-score [3] | composite z-score [4] | composite z-score [5] | composite z-score [6] | z-score [7] | composite z-score (Lefty1) | composite z-score [8] | z-score [9] | composite z-score [10] | z-score [11] | z-score [12] | z-score [13] | z-score [14] | composite z-score [15] | composite z-score [16] | composite z-score (Torsin-1A (Homo sapiens) [17]) | composite z-score (Torsin-1A (Homo sapiens) [18]) | composite z-score [19]
1 | CO[C@H]1O[C@H](CO)[C@@H](OC(=O)Nc2ccc3c(c2)OCO3)[C@@H]2OC(=O)[C@@H](Cc3ccccc3)C/C=C/C[C@H](Cc3ccccc3)C(=O)O[C@@H]12 | 2.53 | 1.18 | 0.458 | 0.659 | 0.974 | 0.684 | 2.76 | 0.433 | 0.214 | -1.01 (inactive) | 0.465 | -2.26 (inactive) | 0.293 (inactive) | 0.951 (inactive) | -0.601 (inactive) | 0.294 | 0.24 | -0.0548 | 0.266 | 1.32
2 | C=CC[C@]1(C(=O)N(C)C)COC(c2ccc(OCCCO)cc2)=N1 | 3.41 | 1.09 | 0.268 | -0.744 | 0.517 | 0.982 | -0.392 | -0.26 | 0.615 | -2.7 (inactive) | 1.07 | -1.88 (inactive) | -1.15 (inactive) | 2.5 (inactive) | -1.45 (inactive) | 2.12 | 0.3 | 0.577 | 1.85 | -0.174
3 | C[N+](C)(C)CCCC[C@@H]1NC(=O)[C@H]2C[C@@H](C(=O)NCCCCCNC(=O)CS)[C@@H](c3ccc(O)cc3)N2C1=O | 2.82 | 0.785 | 0.336 | 0.9 | 1.07 | 0.826 | 0.455 | 0.349 | 0.215 | -1.2 (inactive) | 0.084 | -0.523 (inactive) | -1.39 (inactive) | 0.0084 (inactive) | -0.165 (inactive) | 0.354 | -0.045 | 0.327 | 0.891 | 0.748
4 | COCCOC(=O)N1C(=O)[C@@]2(c3cc(C#CC4=CCCCC4)ccc31)[C@H](C(=O)N1CCc3cc(OC)c(OC)cc3C1)[C@H]1C(=O)O[C@H](c3ccccc3)[C@H](c3ccccc3)N1[C@@H]2c1ccc(O)cc1 | 1.62 | 1.2 | 0.596 | 0.947 | 0.861 | 0.998 | -0.608 | 0.917 | 0.854 | -0.914 (inactive) | 0.718 | -0.447 (inactive) | 0.108 (inactive) | -0.321 (inactive) | -0.539 (inactive) | 1.85 | 0.467 | 0.544 | 1.23 | 1.67
5 | O=C1NC(=O)C2C1C=CC(C(O)c1cccc(O)c1)N2Nc1ccc(Cl)cc1Cl (stereo not given) | 0.33 | -0.0332 | 0.263 | -0.348 | -0.127 | 0.0853 | -0.812 | -0.317 | 0.447 | -0.259 (inactive) | -0.125 | -1.08 (inactive) | -0.355 (inactive) | 0.629 (inactive) | -0.45 (inactive) | 0.423 | -0.13 | -0.309 | 0.25 | -1.14
6 | CCCCCCCCCCC(O)C1C=CC2C(=O)N(C)C(=O)C2N1N1CCCCC1 (stereo not given) | 0.373 | -0.768 | 0.0399 | -1.27 | -2.14 | -1.02 | 0.44 | -1.84 | -0.325 | -0.224 (inactive) | -0.542 | -0.6 (inactive) | 0.816 (inactive) | 0.0569 (inactive) | 1.39 (inactive) | -0.862 | -0.0762 | -0.0728 | 0.522 | -1.89
7 | CN(C)C(=O)[C@]1(Cc2ccccc2)N=C(c2ccc(OCCCO)cc2)O[C@@H]1c1ccccc1 | 2.94 | 1.25 | 0.593 | 1 | 0.973 | -0.263 | 0.473 | -0.222 | 1.2 | -0.701 (inactive) | 0.0831 | -3.35 (inactive) | 0.18 (inactive) | 1.24 (inactive) | 0.14 (inactive) | 0.589 | 0.0184 | 0.193 | 0.71 | -0.46
8 | CCCC[C@@H]1C[C@H]1[C@@H](NC(=O)c1ccc(C(F)(F)F)cc1)c1ccc(C(=O)OC)cc1 | 1.21 | 0.411 | 0.135 | 0.366 | 1.25 | -0.115 | 1.19 | 0.944 | 0.849 | 0.915 (inactive) | 1.16 | -2.9 (inactive) | 0.164 (inactive) | 0.583 (inactive) | -0.269 (inactive) | 1.59 | -0.0092 | 3.21 | 3.93 | 1.91
9 | NCCCC[C@@H]1NC(=O)[C@H]2C[C@@H](C(=O)NCc3ccc(F)cc3)[C@@H](c3ccc(O)cc3)N2C1=O | 2.05 | 0.969 | -0.145 | 0.165 | 1.32 | 1.32 | -0.724 | 0.296 | 1.2 | 0.242 (inactive) | -0.0979 | 0.12 (inactive) | -0.0714 (inactive) | 0.143 (inactive) | 0.421 (inactive) | 0.829 | 0.0963 | 1.18 | 2.58 | 1.11
10 | CCN(CC)c1ccc(N2CC=CC34O[C@@H]5C=CCOC(=O)[C@@H]5[C@H]3C(=O)N(CCCO)[C@@H]4C2=O)cc1 (stereo not given in full) | 1.53 | -1.05 | -0.0534 | -0.973 | -0.658 | -0.576 | -0.125 | -0.923 | -0.245 | -0.803 (inactive) | -0.121 | -2.34 (inactive) | -0.527 (inactive) | -0.228 (inactive) | -0.905 (inactive) | -1.39 | -0.128 | 0.0507 | 2.46 | -0.0981
